This is a sample that favours compounds with a hit; in the whole collection about 2.4% have one here.
D2 PAM-1: D2 dopamine receptor (human) potentiation | P14416 | HEK293 T-REx D2, calcium flux, EC20 dopamine potentiation | potentiation, % at 10 µM | 340,000 compounds, 0.34% hits | AID 485347;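 active = potentiation over 3 SD above the plate norm, cut at about 30% in these data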; note: 0% is about no effect
Target sequence (P14416 whole entry, looked up): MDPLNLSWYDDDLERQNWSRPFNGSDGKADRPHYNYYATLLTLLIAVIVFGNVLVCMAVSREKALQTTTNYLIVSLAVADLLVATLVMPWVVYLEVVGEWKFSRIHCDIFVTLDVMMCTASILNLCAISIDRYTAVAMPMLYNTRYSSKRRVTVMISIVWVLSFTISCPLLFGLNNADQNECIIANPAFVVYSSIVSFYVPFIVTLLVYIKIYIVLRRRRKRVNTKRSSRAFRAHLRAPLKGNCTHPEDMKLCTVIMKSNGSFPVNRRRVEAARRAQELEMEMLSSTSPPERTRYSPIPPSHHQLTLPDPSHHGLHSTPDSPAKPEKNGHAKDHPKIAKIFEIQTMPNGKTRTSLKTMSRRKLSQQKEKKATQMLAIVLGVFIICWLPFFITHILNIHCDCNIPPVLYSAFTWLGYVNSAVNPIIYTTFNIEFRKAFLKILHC
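Cells plated with tetracycline inducer and held overnight at 30 C; calcium dye loaded 30–90 min at room temperature; baseline taken, compound added and read 180 s; EC20 dopamine then added and read 180 s.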
D2 antagonist: D2 dopamine receptor (human) antagonism | 340,000 compounds, 2% hits | HEK293 TREx D2 cells, calcium flux, dopamine EC80 | inhibition, % at 10 µM | P14416 | AID 485344; in the data active = inhibition above about 30%; inactive = below that, where a call was filed; note: 0% is about no effect
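In this primary screen, negative modulation is detected by tracking calcium flux after an EC80 dopamine challenge in inducible HEK293 T-REx D2 cells preexposed to test compound for 180 s.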
D2 ag-1: activates the human D2 dopamine receptor. activation, % at 2 µM. 340,000 compounds, 0.53% hits. P14416. AID 485358. HEK293 T-REx D2 cells, calcium flux agonist mode;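 active = activation over 3 SD above normal in the single-dose calcium agonist read, cut at about 30% in these data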; note: 0% is about no effect
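Tetracycline-induced HEK293 Trex cells with D2 receptor force-coupled to calcium signaling, plated overnight at 30 C and loaded with no-wash calcium dye. Calcium flux read kinetically for 180 s after compound addition; responses flag agonists.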
D2 PAM-2: potentiates the human D2 dopamine receptor allosterically; 360,000 compounds, 0.23% hits; AID 624464; potentiation, % (test concentration not listed); DiscoveRx D2 beta-arrestin cells, luminescence, 90 min; 100% = 57 uM dopamine signal; in the data active = potentiation above about 50%; inconclusive = mostly about 30% to 49%
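D2 cells co-treated with compound plus 50 nM dopamine (EC20) for 90 min at 37 deg C to detect potentiation. Beta-arrestin recruitment was read as enzyme-fragment luminescence after 1 h at ambient temperature. Full response was set by 57 uM dopamine.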
D2 ag-2: activates the human D2 dopamine receptor | activation, % (concentration not given with the values) | 360,000 compounds, 0.084% hits | AID 624465 | DiscoveRx PathHunter D2 beta-arrestin, luminescence, 90 min; 100% = 57 uM dopamine signal; in the data active = activation above about 40%; inconclusive = between about 15% and that limit
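DiscoveRx PathHunter D2 beta-arrestin cells (2,100/well) attached overnight, then compound-stimulated 90 min at 37 C in HBSS/10 mM HEPES/0.1% Tween-20 buffer; beta-galactosidase complementation read by luminescence after 1 h at ambient temperature. Dopamine 57 uM final (EC100) as control.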
Numbers without * were called inactive; ? = inconclusive; . = no result given; ! = not active in a repeat.

SMILES	D2 PAM-1	D2 antagonist	D2 ag-1	D2 PAM-2	D2 ag-2
COc1ccc(Cn2c3nc4ccccc4nc3c3c(=O)n(Cc4ccco4)c(C)nc32)cc1	-4	33*	1	.	.
O=C(Nc1ccc(Cl)cc1)N1CCC(c2nc(-c3ccccc3Cl)no2)CC1	1	31*	0	-16	3
Cc1ccc(Cl)c(OCCN2CCc3ccccc3C2)c1	-16	66*	2	-6	-2
CCN(Cc1ccc2c(c1)OCCO2)C(=O)CN1C(=O)NC2(CCCCC2)C1=O	4	41*	1	-3	-2
CCCn1c(SCC(=O)N2CCN(C(=O)c3ccco3)CC2)nc2ccccc2c1=O	-2	31*	1	5	-2
Cc1cccc(C(=O)N2c3ncnn3C3(CCCCC3)[C@@H]3CCCC[C@@H]32)c1	21	.	1	.	.
CC1CCN(CCCCOc2ccccc2Br)CC1	-27	91*	1	-25	-6
O=C(CSc1ncnc2c1nnn2-c1ccc(F)cc1)NCC1CCCO1 (stereo unspecified)	7	1	0	-7	-3
O=C(CSc1nc2ccc(Cl)cc2[nH]1)NCCc1ccccc1	7	39*	0	-13	-1
COc1ccc(OC)c(CN2CCN(CCCc3ccccc3)C(CCO)C2)c1 (stereo unspecified)	-35	69*	1	-4	-2
CCC(C)NC(=O)c1ccc2c(c1)N(Cc1ccccc1)C(=O)c1ccccc1S2(=O)=O (stereo unspecified)	1	.	1	.	.
CC(NC(=O)Cn1cc2c(n1)CCCCC2)c1ccccc1 (stereo unspecified)	1	35*	0	0	-2
Oc1ccc(Cl)cc1CNCc1ccc(F)cc1	-15	-2	4	-24	-6
CCCSc1ncc(Cl)c(C(=O)NCc2ccc(C)cc2)n1	.	.	0	.	.
N#C/C(=C/c1ccc(N2CCCCC2)o1)C(=O)Nc1ccc2ccccc2c1	-15	47*	106*	-17	-9
CCCn1cc(S(=O)(=O)CC(=O)NC2CCCCC2)c2ccccc21	-12	51*	0	-24	0
CCSc1nnc(NC(=O)c2c(C)noc2C)s1	5	-7	0	-13	-4
O/N=C1\CCCCc2ccccc21	-2	33*	-1	-5	0
O=C(Nc1cccc(F)c1)Nc1ccccn1	-23	87*	0	-10	-4
O=C(c1ccc(F)cc1)N1CCCC(N2CCN(Cc3ccc4c(c3)OCO4)CC2)C1 (stereo unspecified)	-13	-32	4	-24	-4
CCOC(=O)CCC(=O)c1c(C)oc2ccc(OC)cc12	30*	-1	-1	0	-3
COc1ccc2cc(CCNS(=O)(=O)c3ccc(NC(C)=O)cc3)c(=O)[nH]c2c1	10	-2	1	-9	-4
CCOc1ccc(CCNC(=O)CSCC(=O)Nc2ccc(OC)cc2)cc1OCC	8	31*	-1	1	-1
Cc1nonc1C(=O)N/N=C/c1cccc(O)c1	15	33*	-1	-1	-5
CCc1nc2c(c(=O)c3ccccc3n2C)c(=O)n1C1CCCCCC1	-10	25	58*	-13	-1
SMILES	D2 PAM-1	D2 antagonist	D2 ag-1	D2 PAM-2	D2 ag-2
O=c1[nH]c(C2CCN(S(=O)(=O)c3ccc(C(F)(F)F)cc3)CC2)nc2c1nnn2Cc1cccc(F)c1	0	-12	1	-13	-2
CC(C)(C)NC(=O)C1CCCN(S(=O)(=O)c2ccc(-n3cnnn3)cc2)C1 (stereo unspecified)	7	32*	0	-5	1
Cc1ccc2oc(C(=O)Nc3c(C(=O)Nc4cccc(Cl)c4)oc4ccccc34)cc(=O)c2c1	-6	.	1	.	.
COc1cc(C(=O)NNC(=O)c2ccc(NC(=O)C(C)(C)C)cc2)cc(OC)c1OC	-1	.	.	3	0
Cc1ncc([N+](=O)[O-])n1Cc1ccccc1F	-8	31*	-2	-1	-1
CC(OC(=O)/C=C/c1cccc(Cl)c1)C(=O)NC1CCCCC1C (stereo unspecified)	2	4	0	-16	-5
CCCOc1ccc(CSc2nnc(CCC)n2N)cc1	2	0	0	-1	-3
CC1=C(C(=O)N(C(C)C)C(C)C)CC(CC(=O)NC2CC2)C(=O)N1Cc1ccc(F)cc1 (stereo unspecified)	.	.	.	-3	-3
CCOC(=O)CC(NCc1ccc(OC)c(OCC)c1)c1ccc(C)cc1 (stereo unspecified)	-20	61*	0	-13	0
CCOc1ccc(CCn2c(-c3ccco3)nc3ccccc3c2=O)cc1OCC	-23	36*	0	1	-2
Cc1nn(C(C)C)c(C)c1CN1CCN(Cc2ccsc2)C(CCO)C1 (stereo unspecified)	2	-8	2	-14	-4
Cc1ccc(C(=O)C2CCN(CC(=O)Nc3ccc(N(C)C)cc3)CC2)cc1	-27	33*	0	-19	-1
O=C(CN1CCC(NC(=O)C2CC2)CC1)Nc1cccc(F)c1	-21	31*	0	-19	-3
O=C(CN1C(=O)COc2ccc(S(=O)(=O)NC3CCCC3)cc21)NCc1ccc(Cl)cc1	-11	.	0	.	.
O=C1CC(c2ccccc2)Oc2cc(O)ccc21 (stereo unspecified)	-2	19	0	1	-2
Cc1[nH]nc2c1C1(CCOCC1)C(C#N)=C(N)O2	-3	6	1	0	-5
CCOC(=O)C1CCCN(CC(O)COC(c2ccccc2)c2ccccc2)C1 (stereo unspecified)	.	33*	-3	-12	-2
COc1cccc(-c2noc(COc3cccc(C)c3C)n2)c1	-4	.	0	.	.
CCCCCn1c(=N)n(CC(O)COc2ccccc2OC)c2ccccc21 (stereo unspecified)	-10	32*!	-1	-3	-4
C/C(=N\OC(=O)c1c(-c2ccccc2Cl)noc1C)c1ccncc1	-4	3	0	-7	-4
Cc1c(C(=O)N2CCCC2)sc(NC(=O)c2ccc(Cl)cc2)c1C#N	-24	91*	0	-9	-1
O=C(Nc1cccc(-n2cnnn2)c1)c1ccc(C(F)(F)F)cc1	-17	57*	0	-16	-2
CCC(C)NC(=O)CSc1nc2cc3c(cc2c(=O)n1CCCC(=O)NCCc1ccc(OC)c(OC)c1)OCO3 (stereo unspecified)	-7	.	0	.	.
CC(=O)Nc1ccc(NS(=O)(=O)c2c(C(=O)N3CCC(C)CC3)c(C)n(C)c2C)cc1	19	.	2	.	.
CCC(=O)N1c2ccc(S(=O)(=O)CCC(=O)NCCC3=CCCCC3)cc2CC1C (stereo unspecified)	-14	31*	0	-35	0
Cc1ccc2ncc(C(=O)NCc3ccccc3Cl)c(=O)n2c1	1	.	0	.	.

Bioassay records deposited in PubChem by National Center for Advancing Translational Sciences (NCATS).
